Drawing on PubChem BioAssay AID2588 (National Center for Advancing Translational Sciences (NCATS), 2010), this text covers Potency for 40 compounds.

Molecules are shown by their SMILES. Records with an inconclusive call do not appear. A call without a number means that no potency is given here. Active and inactive are the calls of the source. Calls come from the whole dose curve; as a rule, active = well fitted inhibition curve with a large enough effect; inconclusive = small, poorly fitted or top-dose-only effect, or effect the other way; inactive = flat fitted curve, though single readings scatter.

Sequence of Lysosomal acid glucosylceramidase (Homo sapiens) (P04062 whole entry, looked up): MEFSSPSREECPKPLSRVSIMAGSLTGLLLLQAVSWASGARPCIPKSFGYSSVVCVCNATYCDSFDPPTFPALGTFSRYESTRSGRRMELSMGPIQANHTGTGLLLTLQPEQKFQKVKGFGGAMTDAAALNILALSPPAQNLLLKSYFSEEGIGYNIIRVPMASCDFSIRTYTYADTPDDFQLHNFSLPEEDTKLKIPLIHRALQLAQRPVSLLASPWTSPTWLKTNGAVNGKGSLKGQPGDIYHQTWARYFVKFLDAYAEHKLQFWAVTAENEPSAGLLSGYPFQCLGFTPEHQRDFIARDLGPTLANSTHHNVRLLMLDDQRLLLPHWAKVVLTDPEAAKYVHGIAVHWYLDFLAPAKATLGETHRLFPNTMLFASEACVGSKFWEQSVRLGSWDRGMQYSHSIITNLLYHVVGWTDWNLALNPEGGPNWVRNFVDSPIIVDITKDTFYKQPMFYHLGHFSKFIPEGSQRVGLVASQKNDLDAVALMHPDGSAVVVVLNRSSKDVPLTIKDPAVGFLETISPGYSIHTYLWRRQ

The experiment has as its target Lysosomal acid glucosylceramidase (Homo sapiens) (UniProt P04062). As to the kind of experiment: qHTS Assay for Inhibitors and Activators of N370S glucocerebrosidase as a Potential Chaperone Treatment of Gaucher Disease: Activity in Non-Mutant Spleen Homogenate Using a Red Fluorescent Substrate. Conditions: red fluorogenic substrate GCase activity; series mostly up to 50.2 µM. The text has this: NIH Chemical Genomics Center [NCGC]
NIH Molecular Libraries Probe Production Centers Network [MLPCN]
Assay Submitter (PI): Wei Zheng
Glucocerebrosidase (GC) catalyzes the hydrolysis of beta-glucocerebroside to glucose and ceramide in lysosomes. Mutations in the glucocerebrosidase gene result in Gaucher disease, an autosomal recessive lysosomal storage disorder. Many of the mutations encountered in patients with Gaucher disease are missense alterations that may cause misfolding, decreased stability and/or mistrafficking of this lysosomal protein. […] These inhibitors include iminosugar analogs and three non-iminosugar inhibitors identified from a previous HTS of 62,000 compounds with the wild type recombinant enzyme. However, the enhancement of enzyme activity by the chaperone action of an enzyme inhibitor must be balanced against the direct inhibition of the enzyme. An enzyme activator could also function as a chaperone by binding to the enzyme and helping to correct its misfolding and mistrafficking. While activators for GC have not yet been identified, they may have better therapeutic potential than inhibitors. Therefore the discovery and development of chemical activators may provide a new strategy for the chaperone therapy.
We have optimized a new assay using N370S mutant GC derived from the spleen of a Gaucher patient. […] In addition, the MLPCN compound library has expanded, which increases the chance of finding new and better probes.
This confirmation assay tests for compound activity in spleen homogenate containing wildtype enzyme using an alternate resorufin-based substrate.
NCGC Assay Protocol Summary:
This is a fluorogenic enzyme assay with resorufin-beta-D-glucopyranoside as the substrate and wildtype glucocerebrosidase from human spleen homogenate as the enzyme preparation. Upon the hydrolysis of this fluorogenic substrate, the resulting product, […] which can be detected by a standard fluorescence plate reader. Data were normalized to the controls for basal activity (without enzyme) and 100% activity (with enzyme). The AC50 values were determined from concentration-response data modeled with the standard Hill equation.
Assay buffer: 50 mM citric acid (titrated with potassium phosphate to pH 5.0), 100 mM potassium chloride, 10 mM sodium chloride, 1 mM magnesium chloride, 0.01% Tween-20.
1536-well assay protocol:
(1) Add 2 ul/well of spleen homogenate (27 ug final)
(2) Add 23 nL compounds in DMSO solution. The final titration was 0.5 nM to 58 uM.
(3) Add 2 ul of substrate (1 mM final)
(4) Incubate at 37C for 40 min.
(5) Add 2 ul stop solution (1M NaOH and 1M Glycine mixture, pH 10)
(6) Detect the assay plate in a ViewLux plate reader (PerkinElmer) with Ex=365 nm and Em=440nm.
Keywords: Glucocerebrosidase, beta-glucosidase, Gaucher Disease, pharmacological chaperone, chaperone therapy, high throughput screening, glucocerebrosidase inhibitor, MLSMR, MLSCN, NIH Roadmap, qHTS and NCGC
Background: Quantitative high-throughput screening tests each substance at several concentrations.
As for `O=c1cc(N2CCCCC2)c(-c2ccccc2)nn1Cc1c(Cl)cccc1Cl`, the Potency entry is “inactive”.
To `Cc1ccc(S(=O)(=O)N2CCN(c3nc(-c4ccc(F)cc4)nc4cc(Cl)ccc34)CC2)cc1` belongs “inactive”; to `O=C(Nc1cnn(Cc2ccc(F)cc2)c1)c1cnn2c(C(F)F)cc(-c3ccccc3)nc12`, “inactive”; to `COc1ccc(S(=O)(=O)N2CCN(c3nc(-c4cccs4)nc4ccccc34)CC2)cc1OC`, 0.224 µM (active).
The entry for `COC(=O)c1ccccc1NC(=O)c1ccc2c(c1)C(=O)N(Cc1ccccc1)C2=O` is “inactive”; for `CCCNC(=O)COC(=O)c1ccccc1OCC(=O)Nc1ccc(Br)cc1` it is “inactive”; for `O=C(Nc1cc(Br)ccc1O)c1cnn2c(C(F)F)cc(C3CC3)nc12` it is “inactive”.
To `Cc1cc(N2CCN(c3ncccn3)CC2)nc2ccc(NC(=O)C3CCC(C)CC3)cc12` (stereo not given) belongs 11.2 µM (active); to `O=S(=O)(c1ccc(Cl)cc1)N1CCN(c2nc(-c3ccc(F)cc3)nc3cc(Cl)ccc23)CC1`, “inactive”.
With `O=C(COc1ccccc1[N+](=O)[O-])Nc1ccc(Br)cc1`, the Potency entry is “inactive”.
The figure for `O=S(=O)(c1ccc2c(c1)CCCC2)N1CCN(c2nc(-c3cccs3)nc3ccccc23)CC1` is 0.282 µM (active).
The figure for `N#Cc1ccc(S(=O)(=O)N2CCN(c3nc(-c4cccs4)nc4ccccc34)CC2)cc1` is 0.794 µM (active); for `COc1cc(OC)c2c(N)c(C#N)c(C(F)(F)C(F)(F)F)nc2c1` it is “inactive”; for `O=S(=O)(c1ccc(F)cc1)N1CCN(c2nc(-c3cccc(Br)c3)nc3ccccc23)CC1` it is “inactive”.
To `O=[N+]([O-])c1ccccc1S(=O)(=O)N1CCN(c2nc(-c3cccs3)nc3ccccc23)CC1` belongs 0.562 µM (active).
For the compound `COc1cc2c(cc1NC(=O)COC(=O)[C@@H](NC(=O)c1ccccc1)C(C)C)oc1ccccc12`, the Potency result was “inactive”.
Consider `c1ccc2c(NCC3CCCO3)nc(N3CCOCC3)nc2c1` (stereo not given), for which the Potency entry is “inactive”.
`O=S(=O)(c1ccc2c(c1)OCCO2)N1CCN(c2nc(-c3cccs3)nc3ccccc23)CC1`: the Potency is 0.141 µM (active).
Take `O=S(=O)(c1ccc(Br)cc1)N1CCN(c2nc(-c3cccs3)nc3ccccc23)CC1`: the Potency was 0.794 µM (active).
To `O=S(=O)(c1ccc(F)cc1)N1CCN(c2nc(-c3ccccc3)nc3cc(Cl)ccc23)CC1` belongs “inactive”.
The figure for `O=S(=O)(c1ccccc1C(F)(F)F)N1CCN(c2nc(-c3cccs3)nc3ccccc23)CC1` is 0.224 µM (active).
As to `COc1ccc(Nc2nc(-c3cccs3)nc3ccccc23)cc1`, the Potency was 1.41 µM (active).
To `Cc1cc(C)cc(N(CC(=O)NC2CCCCCC2)S(=O)(=O)c2c(C)[nH]c(=O)[nH]c2=O)c1` belongs 0.631 µM (active); to `O=S(=O)(c1ccccc1C(F)(F)F)N1CCN(c2nc(-c3ccccc3)nc3ccccc23)CC1`, 1 µM (active); to `CC1(C)CC(=O)C2=C(C1)c1c(ccc3ccccc13)NC2c1ccc(Br)o1` (stereo not given), “inactive”.
The figure for `O=C(/C=C/c1ccc(O)cc1)c1ccc(O)cc1O` is 3.98 µM (active); for `O=S(=O)(c1ccc(C(F)(F)F)cc1)N1CCN(c2nc(-c3cccs3)nc3ccccc23)CC1` it is 1.26 µM (active).
To `N#Cc1ccccc1Sc1ccccc1C(=O)OCC(=O)NC12CC3CC(CC(C3)C1)C2` belongs “inactive”.
Regarding `Cc1cc(N2CCOCC2)nc2ccc(NC(=O)C3CCC(C)CC3)cc12` (stereo not given), the Potency is 2.82 µM (active).
In the case of `Nc1nc(-c2ccccc2)c(N=Nc2ccc(Cl)cc2)s1`, the Potency result is “inactive”.
To `CCOc1ccc(N(CC(=O)NC2CCCCCC2)S(=O)(=O)c2c(C)[nH]c(=O)[nH]c2=O)cc1` belongs 1.41 µM (active).
The figure for `O=S(=O)(c1cccc(Cl)c1)N1CCN(c2nc(-c3cccs3)nc3ccccc23)CC1` is 1.26 µM (active); for `COc1ccccc1C(=O)COC(=O)c1ccccc1OCC(=O)Nc1ccc(SC(F)F)cc1` it is “inactive”; for `CCc1cc(C(=O)N/N=C/c2c(C)[nH]c3ccccc23)cs1` it is “inactive”.
The entry for `Cc1ccc(S(=O)(=O)Nc2ccc(C(=O)NCc3ccccc3)cc2)cc1` is “inactive”; for `CCC(C)NC(=O)COC(=O)c1ccccc1OCC(=O)Nc1ccc(Br)cc1` (stereo not given) it is “inactive”.
In the case of `COc1ccccc1NC(=O)COc1ccccc1C(=O)Nc1ccccc1`, the Potency entry was “inactive”.
To `CC(=O)c1ccc(S(=O)(=O)N2CCN(c3nc(-c4cccs4)nc4ccccc34)CC2)cc1` belongs 1.12 µM (active).
The figure for `COc1cccc(CN(C)c2nc(-c3cccs3)nc3ccccc23)c1` is 2 µM (active).
The figure for `Cc1cc(N2CCOCC2)nc2ccc(NC(=O)CCC3CCCC3)cc12` is 3.16 µM (active).
